The nature of assay [1]: Primary qHTS for small molecule stabilizers of the endoplasmic reticulum resident proteome: Secreted ER Calcium Modulated Protein (SERCaMP) assay (AID 1508630). Further: on the % scale 0 is the no-effect control and ±100 the full control effect. The note with it: SH-SY5Y GLuc-SERCaMP (Gaussia luciferase released on ER calcium loss) secretion, thapsigargin, luminescence; series mostly up to 38.4 µM. Put shortly: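 GLuc-SERCaMP-expressing SH-SY5Y cells, pretreated 16 h with compound, are challenged with thapsigargin to empty ER calcium stores; after 4 h, coelenterazine is added directly to the medium and luminescence is imaged.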
(Quantitative high-throughput screening tests each substance at several concentrations.)

Assay [2] deals with Cytochrome P450 2D6 (Homo sapiens) (UniProt P10635). Kind of assay: Cytochrome P450 family 2 subfamily D member 6 (CYP2D6) small molecule antagonists: luciferase biochemical (cell-free) qHTS assay (AID 1645840; active means well fitted curve in the direction sought with a large enough effect in the repeat runs; an effect the other way counts as inactive or inconclusive; further: nearly all actives have a fitted effect of over 55% in size; further: potency means the concentration at half of the fitted maximal effect; on activity change, negative = inhibition: on the % scale 0 is the no-effect control and ±100 the full control effect). The note with it: P450-Glo CYP2D6 enzyme, luciferin luminescence, 1 h; series mostly up to 57.4 µM. Put shortly: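 P450-Glo luminescent screen: recombinant CYP2D6 enzyme–proluciferin substrate mix preincubated with compound 10 min at room temperature, then NADPH regeneration added for 1 h at room temperature. Detection reagent added for 20 min; luciferin light read as relative luminescence units.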
Sequence of Cytochrome P450 2D6 (Homo sapiens) (P10635 whole entry, looked up): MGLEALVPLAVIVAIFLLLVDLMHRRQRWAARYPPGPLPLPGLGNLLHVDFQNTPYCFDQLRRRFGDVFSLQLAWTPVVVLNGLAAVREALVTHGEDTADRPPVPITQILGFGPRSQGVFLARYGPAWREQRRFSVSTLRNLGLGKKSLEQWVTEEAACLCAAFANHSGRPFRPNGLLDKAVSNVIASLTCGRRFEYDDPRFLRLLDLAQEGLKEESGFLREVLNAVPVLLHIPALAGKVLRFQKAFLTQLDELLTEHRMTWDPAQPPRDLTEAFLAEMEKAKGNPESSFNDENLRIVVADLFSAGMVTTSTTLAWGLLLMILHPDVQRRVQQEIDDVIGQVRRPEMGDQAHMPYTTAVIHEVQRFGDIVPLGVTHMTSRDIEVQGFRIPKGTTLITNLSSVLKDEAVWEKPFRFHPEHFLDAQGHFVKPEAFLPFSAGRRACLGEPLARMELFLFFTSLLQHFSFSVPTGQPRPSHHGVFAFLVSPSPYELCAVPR

Assay [3] addresses Cytochrome P450 2C9 (Homo sapiens) (UniProt P11712). The experiment in a line: Cytochrome P450 family 2 subfamily C member 9 (CYP2C9) small molecule antagonists: luciferase biochemical (cell-free) qHTS assay (AID 1645842; active means well fitted curve in the direction sought with a large enough effect in the repeat runs; an effect the other way counts as inactive or inconclusive; further: nearly all actives have a fitted effect of over 55% in size; further: potency means the concentration at half of the fitted maximal effect; on activity change, negative = inhibition: on the % scale 0 is the no-effect control and ±100 the full control effect). The note with it: P450-Glo CYP2C9 enzyme assay, luciferin luminescence; series mostly up to 57.4 µM. The procedure, abridged: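 Luminescence, after 20 min with luciferin detection reagent, reflected CYP2C9 turnover during a 1 h NADPH-driven reaction at 37C. Enzyme-substrate mix contained 0.4% bovine serum albumin and was preincubated with compound 10 min at room temperature.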

The nature of assay [4]: Cytotoxicity counterscreen for inhibitors of SARS-CoV-2 cell entry (AID 1645845; calls by dose curve; further: nearly all actives have a fitted effect of over 50% in size; further: potency means the concentration at half of the fitted maximal effect). The following applies: cell viability (SARS-CoV-2 entry assay cells); series mostly up to 57.1 µM. The procedure, abridged: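 HEK293-ACE2 cells (Expi293F stably expressing human ACE2) seeded overnight, then compound for 1 h plus 48 h at 37C. Viability as ATP content by luminescence; normalized to wells with cells and media-only wells.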
(In general: The purpose of a counterscreen is to sort out artefacts and off-target activity.)

Assay [5] in a line: Primary qHTS for inhibitors of nuclear receptor binding SET domain protein 2 (NSD2) in an isogenic RCH-ACV NSD2 p.E1099K mutant (9B) (AID 1645876). Further: nearly all actives have a fitted effect of over 70% in size. Further: potency means the concentration at half of the fitted maximal effect. The following applies: RCH-ACV NSD2 E1099K (9B) viability, CellTiter-Glo, 72 h; series mostly up to 44.9 µM.
A short description of assay [6]: A High-Content qHTS Against Drug Library for the Identification of Small Molecules that Inhibit DYT1 Early Onset Primary Dystonia-Associated Cell Pathology (AID 1645839; calls by dose curve). The note with it: HEK293 Flp-In EGFP-delE TorsinA, punctate imaging, 48 h; series mostly up to 46.1 µM. Put shortly:
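Flp-In T-REx 293 cells with tetracycline-inducible EGFP-delE hTOR1A (WT EGFP-hTOR1A as reference), 800 cells/well; compound added with tetracycline, 48 h at 37 C. Fixed, permeabilized cells imaged; %pathology (punctate TorsinA) primary, cell count counterscreen.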

Assay [7] is described as follows: Primary qHTS to identify inhibitors of SARS-CoV-2 cell entry (AID 1645846; calls by dose curve; further: nearly all actives have a fitted effect of over 45% in size). The note with it: SARS-CoV-2 pseudovirus cell entry assay, luminescence; activity change, negative = inhibition: at 57.1 µM (top of the series) unless noted; series mostly up to 57.1 µM. The procedure, abridged:
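Inhibition of spike-mediated entry was scored in human ACE2-transfected Expi293F cells. Particles were MLV-pseudotyped with Wuhan-Hu-1 S carrying a 19-aa C-terminal deletion; signal was luciferase after two days, scaled between spike PP and fusion-protein-free PP.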

Assay [8] in a line: Primary qHTS for inhibitors of nuclear receptor binding SET domain protein 2 (NSD2) in an RCH-ACV wild type WT cells (2C) (AID 1645877). Further: nearly all actives have a fitted effect of over 70% in size. Further: potency means the concentration at half of the fitted maximal effect. The following applies: RCH-ACV (leukaemia line) NSD2 WT (2C) viability, CellTiter-Glo, 72 h; series mostly up to 44.9 µM.
In assay [9] the target is Catechol O-methyltransferase (Homo sapiens) (UniProt P21964). Kind of assay: Confirmatory Screen for Target Class Profiling of Small Molecule Inhibitors of Methyltransferases (AID 1745852; calls by dose curve; on activity change, negative = inhibition: on the % scale 0 is the no-effect control and ±100 the full control effect). The note with it: MTase-Glo luminescence, SAH detection, recombinant enzyme; measured here: COMT max response; stronger effect = lower value.
Sequence of Catechol O-methyltransferase (Homo sapiens) (P21964 whole entry, looked up): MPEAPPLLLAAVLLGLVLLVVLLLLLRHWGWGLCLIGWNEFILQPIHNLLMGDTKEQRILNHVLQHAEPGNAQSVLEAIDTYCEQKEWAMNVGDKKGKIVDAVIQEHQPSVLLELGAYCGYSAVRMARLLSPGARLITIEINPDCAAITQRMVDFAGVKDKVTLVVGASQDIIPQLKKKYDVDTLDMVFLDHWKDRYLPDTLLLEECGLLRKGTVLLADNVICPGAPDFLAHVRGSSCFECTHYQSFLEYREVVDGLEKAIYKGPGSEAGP
Assay [10] deals with Guanidinoacetate N-methyltransferase (Homo sapiens) (UniProt Q14353). The description is as above. The note with it: MTase-Glo luminescence, SAH detection, recombinant enzyme; activity change, negative = inhibition: at 57.3 µM (top of the series).
For assay [11], the target named is Nicotinamide N-methyltransferase (Homo sapiens) (UniProt P40261). Described as above. The note with it: MTase-Glo luminescence, SAH detection, recombinant enzyme; measured here: NNMT max response; stronger effect = lower value.
Sequence of Nicotinamide N-methyltransferase (Homo sapiens) (P40261 whole entry, looked up): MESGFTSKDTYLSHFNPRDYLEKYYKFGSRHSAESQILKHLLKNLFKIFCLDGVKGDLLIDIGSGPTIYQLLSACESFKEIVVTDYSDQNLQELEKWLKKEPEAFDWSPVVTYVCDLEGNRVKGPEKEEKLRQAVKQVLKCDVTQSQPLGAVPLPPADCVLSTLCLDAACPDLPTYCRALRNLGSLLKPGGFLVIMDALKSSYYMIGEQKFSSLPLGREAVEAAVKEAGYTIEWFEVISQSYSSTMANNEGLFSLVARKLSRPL
For assay [12], the target named is Cytochrome P450 3A4 (Homo sapiens) (UniProt P08684). Kind of assay: Cytochrome P450 family 3 subfamily A member 4 (CYP3A4) small molecule antagonists: luciferase qHTS assay (AID 1645841; active means well fitted curve in the direction sought with a large enough effect in the repeat runs; an effect the other way counts as inactive or inconclusive; further: nearly all actives have a fitted effect of over 45% in size). The following applies: P450-Glo CYP3A4 enzyme assay, luciferin luminescence; series mostly up to 57.4 µM. The procedure, abridged:
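P450-Glo CYP3A4 enzyme with proluciferin substrate preincubated 10 min with compound at room temperature, then NADPH regeneration 1 h. Luciferin detection reagent added for 20 min; luminescence recorded. Ketoconazole positive control.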

Assay [13] in a line: Confirmatory qHTS to identify inhibitors of SARS-CoV-2 cell entry (AID 1645844; calls by dose curve; further: potency means the concentration at half of the fitted maximal effect; nearly all actives have a fitted effect of over 45% in size). The following applies: SARS-CoV-2 pseudotyped particle cell entry, luciferase; series mostly up to 57.2 µM. The procedure, abridged:
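HEK293-ACE2 cells were pretreated 1 h with compound, then infected with MLV-based pseudoparticles bearing C-terminally truncated Wuhan-Hu-1 spike for 48 h at 37C; luciferase luminescence normalized to spike PP and bald PP wells.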

For assay [14], the target named is N-terminal Xaa-Pro-Lys N-methyltransferase 1 (Homo sapiens) (UniProt Q9BV86). Kind of assay: Confirmatory qHTS for Inhibitors of N-terminal methyltransferase 1 (NTMT1): MTaseGlo Assay (AID 1645874).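 Further: luminescence from SAH made as NTMT1 methylates SPKRIA peptide using SAM; 0% = DMSO control and -100% = no-enzyme control; nearly all actives have a fitted effect of over 65% in size.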 The following applies: NTMT1 enzyme, MTase-Glo SAH luminescence; series mostly up to 204 µM. The procedure, abridged:
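qHTS format: NTMT1 125 nM, SAM 100 uM, peptide SPKRIA 1 uM final; 15 min compound preincubation, 30 min reaction at room temperature. MTase-Glo luminescence.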

Inconclusive results are not listed. Calls of active or inactive are those of the source. Unless noted, the call rests on the fitted dose curve; in most records, active means well fitted curve in the direction sought with a large enough effect; inconclusive means small, poorly fitted or top-dose-only effect, or another doubt; inactive means no such curve, though single readings can be large; an effect the other way counts as inactive or inconclusive.

Sequence of Cytochrome P450 2C9 (Homo sapiens) (P11712 whole entry, looked up): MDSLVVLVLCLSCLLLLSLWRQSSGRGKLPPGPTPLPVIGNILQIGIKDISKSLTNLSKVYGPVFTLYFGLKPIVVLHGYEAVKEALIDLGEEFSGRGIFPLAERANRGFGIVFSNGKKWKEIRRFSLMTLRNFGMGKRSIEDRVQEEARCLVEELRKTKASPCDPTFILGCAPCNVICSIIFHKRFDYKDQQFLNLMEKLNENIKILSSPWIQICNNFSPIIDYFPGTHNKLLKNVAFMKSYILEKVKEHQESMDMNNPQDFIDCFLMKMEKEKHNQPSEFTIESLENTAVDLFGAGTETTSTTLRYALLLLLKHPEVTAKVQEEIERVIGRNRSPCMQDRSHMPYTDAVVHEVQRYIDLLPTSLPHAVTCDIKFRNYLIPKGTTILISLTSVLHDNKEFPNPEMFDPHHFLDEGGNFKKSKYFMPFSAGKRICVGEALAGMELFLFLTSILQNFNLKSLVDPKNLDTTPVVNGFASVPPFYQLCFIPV
Sequence of N-terminal Xaa-Pro-Lys N-methyltransferase 1 (Homo sapiens) (Q9BV86 whole entry, looked up): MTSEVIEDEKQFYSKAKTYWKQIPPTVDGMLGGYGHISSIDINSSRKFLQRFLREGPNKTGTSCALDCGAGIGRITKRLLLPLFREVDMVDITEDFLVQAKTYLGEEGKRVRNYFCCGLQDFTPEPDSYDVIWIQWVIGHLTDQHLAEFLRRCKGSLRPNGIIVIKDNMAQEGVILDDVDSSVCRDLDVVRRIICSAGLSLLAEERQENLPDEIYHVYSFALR
Sequence of Cytochrome P450 3A4 (Homo sapiens) (P08684 whole entry, looked up): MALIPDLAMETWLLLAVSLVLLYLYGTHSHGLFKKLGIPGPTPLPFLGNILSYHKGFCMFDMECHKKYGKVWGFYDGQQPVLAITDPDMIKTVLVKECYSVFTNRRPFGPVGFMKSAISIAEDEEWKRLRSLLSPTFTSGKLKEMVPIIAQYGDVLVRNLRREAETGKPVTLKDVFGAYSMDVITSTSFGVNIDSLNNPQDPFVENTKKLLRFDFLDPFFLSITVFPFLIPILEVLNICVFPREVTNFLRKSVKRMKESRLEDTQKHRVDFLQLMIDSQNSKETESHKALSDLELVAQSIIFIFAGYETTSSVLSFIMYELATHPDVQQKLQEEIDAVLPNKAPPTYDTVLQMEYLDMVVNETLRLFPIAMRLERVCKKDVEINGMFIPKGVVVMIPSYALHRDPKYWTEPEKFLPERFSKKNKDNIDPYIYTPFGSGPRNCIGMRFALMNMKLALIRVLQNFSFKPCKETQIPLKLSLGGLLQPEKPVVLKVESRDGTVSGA

Turning to `C=CCOC(Cn1ccnc1)c1ccc(Cl)cc1Cl` (centres undefined), in assay [1], the outcome was “inactive”. Further, the Potency in assay [2] is 2.88 µM (active); in assay [3], 0.683 µM (active); in assay [5], 23.7 µM (active). Moreover, in assay [4], the Potency result was “inactive”.
For `CNC(=O)Oc1cccc2ccccc12`, in assay [6], the outcome is “inactive”. Besides, the Potency entry in assay [2], in assay [3], in [4] and in [7] was “inactive” throughout.
Turning to `C[C@]12CC[C@H](O)CC1=CC[C@@H]1[C@@H]2CC[C@]2(C)C(=O)CC[C@@H]12`, the outcome in assay [1] and in assay [6] was “inactive” throughout. Moreover, the Potency result in assay [3], in [4], in [7] and in assay [8] was “inactive” throughout.
Turning to `C=CCN1CC[C@]23CCCC[C@H]2[C@H]1Cc1ccc(O)cc13`, the outcome in assay [1] and in [6] was “inactive” in each case. For the same compound, the Potency entry in assay [3], in assay [4], in assay [5] and in [8] was “inactive” throughout. In addition, the activity in assay [9] is 0.434%; in assay [11] it was -15.3%. Further, the activity change, negative = inhibition in assay [10] was 3.29%.
In the case of `CCCCCCCCCCCC[N+](C)(C)CCOc1ccccc1`, the outcome in [1] is “inactive”. The Potency was 1.74 µM (active) in assay [2], 20 µM (active) in [4], 1.33 µM (active) in assay [5] and 0.944 µM (active) in assay [8].
On to `CC(=O)OC1(c2ccccc2)CCN(CCc2ccccc2)CC1`, for which the outcome in [1] is “inactive”. Moreover, the Potency result in [12], in [5] and in assay [8] was “inactive” in each case.
Turning to `Cc1ncc2n1-c1ccc(Cl)cc1C(c1ccccc1F)=NC2`, the outcome in assay [1] and in assay [6] was “inactive” throughout. Further, the Potency in assay [5] was 23.7 µM (active); in assay [8], 13.3 µM (active).
For `c1ccc2c(c1)Sc1ccccc1N2CC1CN2CCC1CC2` (centres undefined), in [1], the outcome is “inactive”. Further, the figures for the Potency in assay [2] and in assay [13] were 0.123 µM (active) and 4.82 µM (active), respectively. Besides, the Potency result in [3] was “inactive”.
Regarding `CCc1cc(OC)c(C[C@H](C)N)cc1OC`, the outcome in [1] and in assay [6] was “inactive” throughout. Also, the Potency entry in assay [3] and in assay [14] was “inactive” throughout. Further, in [8], the Potency is 44.9 µM (active).
Turning to `O=C(CCl)c1ccc(Cl)cc1Cl`, the outcome in assay [1] was “inactive”. For the same compound, the Potency entry in [2], in [5] and in assay [8] was “inactive” each time.
As for `CN1CCC(N(Cc2ccccc2)c2ccccc2)CC1`, the outcome in assay [6] is “inactive”. For the same compound, the Potency in assay [2] was 0.11 µM (active). Besides, the Potency entry in assay [3] was “inactive”.
As for `COc1ccc2c3c1O[C@H]1[C@@H](O)C=C[C@H]4[C@@H](C2)N(C)CC[C@@]341`, the outcome in [1] is “inactive”. Further, the Potency result in assay [3] was “inactive”. In addition, the Potency in assay [5] and in assay [8] was 6.72 µM (active) each time.
As to `O=C(N[C@@H]1N=C(c2ccccc2F)c2cccc3c2N(CC3)C1=O)c1cc2ccccc2[nH]1`, the Potency result in assay [2] was “inactive”.
Take `O=c1n(Cl)c(=O)n(Cl)c(=O)n1Cl`: in [6], the outcome was “inactive”. Besides, the Potency result in [2], in [3], in assay [4], in assay [5] and in [8] was “inactive” each time. The activity change, negative = inhibition in [7] was 1.05%.
Consider `CN1C(=O)[C@@H](NC(=O)c2cc3ccccc3[nH]2)N=C(c2ccccc2)c2ccccc21`, for which the Potency result in assay [2], in [5] and in assay [8] was “inactive” in each case. The Potency in [3] is 2.75 µM (active).
As for `COc1ccc(CN2CCNCC2)c(OC)c1OC`, in [6], the outcome is “inactive”. Also, the Potency entry in [4], in assay [7] and in assay [5] was “inactive” in each case.
